The source of these data is PubChem BioAssay (NCI).

The nature of assay [1]: NCI Yeast Anticancer Drug Screen. Data for the rad50 strain (AID 155).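 Note: 0% = growth of vehicle-only cultures of the same strain.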 The following applies: S. cerevisiae rad50 strain growth inhibition, stronger effect = higher value. The method, boiled down:
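Compounds were tested on a yeast strain with an engineered DNA damage repair alteration; the reported value is growth inhibition normalised to vehicle treatment.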

Assay [2] can be described thus: NCI Yeast Anticancer Drug Screen. Data for the mec2-1 strain (AID 157). The following applies: S. cerevisiae mec2-1 strain, stronger effect = higher value. An outline of the steps: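 Vehicle-treated cultures served as reference for growth inhibition of compound-exposed mec2-1 yeast.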
Assay [3] is described as follows: NCI Yeast Anticancer Drug Screen. Data for the sgs1 mgt1 strain (AID 161).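 Note: 0% = growth of cultures given vehicle only.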 The following applies: S. cerevisiae sgs1 mgt1 strain, stronger effect = higher value. The method, boiled down: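 Read-out: growth inhibition vs vehicle controls. Cells: mutant yeast strain deficient in DNA damage repair.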
The nature of assay [4]: NCI Yeast Anticancer Drug Screen. Data for the cln2 rad14 strain (AID 165).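 Note: 0% = growth equal to vehicle treated cultures.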 The note with it: S. cerevisiae cln2 rad14 strain, stronger effect = higher value. The method, boiled down:
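Each compound was tested on cln2 rad14 yeast. Inhibition of growth was calculated against vehicle-exposed controls.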

Assay [5] is described as follows: NCI Yeast Anticancer Drug Screen. Data for the bub3 strain (AID 167). The following applies: S. cerevisiae bub3 mutant strain, stronger effect = higher value. An outline of the steps: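 Growth of a checkpoint-deficient yeast mutant is measured after compound exposure. Values represent inhibition relative to vehicle.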
The nature of assay [6]: NCI Yeast Anticancer Drug Screen. Data for the mlh1 rad18 strain (AID 175). The note with it: S. cerevisiae mlh1 rad18 strain growth inhibition, stronger effect = higher value. An outline of the steps: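 Vehicle-treated cultures served as the reference for growth inhibition in a yeast strain carrying DNA damage repair alterations exposed to each compound.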
[7] abbreviates: at 5.0 µM (retest, dose inferred, filed as 0.5).
The mark [8] stands for this setting: at 50.0 µM (retest, dose inferred, filed as 5.0).

About 79,000 compounds went through this panel and 15% of them were active in at least one assay; those are over-represented in the sample as a whole. Values without a mark were called inactive. Active and inactive are the calls of the source. Cut-off read from the data, not from the text of the source: active = growth inhibition above about 70%; inactive = the rest.

As to `CCCCCCCCS(=O)(=O)Nc1ccccc1`, the growth inhibition in assay [1] (setting [7]) was 11%; in assay [1] (setting [8]) it was 98% (active); in assay [1] (at 50.0 µM), 99.3% (active); in assay [2] (setting [7]), 0%; in assay [2] (setting [8]), 99% (active); in assay [2] (at 50.0 µM), 99.2% (active). The growth inhibition in assay [3] (setting [7]) is 6%; in assay [3] (setting [8]), 99% (active); in assay [3] (at 50.0 µM), 99.3% (active); in assay [4] (setting [7]), 4%; in assay [4] (setting [8]), 99% (active); in assay [4] (at 50.0 µM), 99.4% (active). In addition, the growth inhibition in assay [5] (setting [7]) was 4%; in assay [5] (setting [8]) it was 99% (active); in assay [5] (at 50.0 µM), 99.1% (active); in assay [6] (setting [7]), -5%; in assay [6] (setting [8]), 61%; in assay [6] (at 50.0 µM), 99.1% (active).

Take `C/C(=N/NC(=S)Nc1cccc(C)c1)c1ccccn1`: the growth inhibition was 62% in assay [1] (setting [7]); 99% (active) in assay [1] (setting [8]); 80.2% (active) in assay [1] (at 50.0 µM); 91% (active) in assay [2] (setting [7]); 99% (active) in assay [2] (setting [8]); 85.9% (active) in assay [2] (at 50.0 µM). Further, the growth inhibition in assay [3] (setting [7]) was 75% (active); in assay [3] (setting [8]) it was 99% (active); in assay [3] (at 50.0 µM), 88.3% (active); in assay [4] (setting [7]), 94% (active); in assay [4] (setting [8]), 99% (active); in assay [4] (at 50.0 µM) it was 88.9% (active). Also, the growth inhibition was 96% (active) in assay [5] (setting [7]); 99% (active) in assay [5] (setting [8]); 90.3% (active) in assay [5] (at 50.0 µM); 68% in assay [6] (setting [7]); 99% (active) in assay [6] (setting [8]); 91% (active) in assay [6] (at 50.0 µM).

On to `COc1cccc(C2c3cc4c(cc3OC(NNc3ccccc3)C2C)OCO4)c1O` (configuration not stated), for which the growth inhibition in assay [1] (setting [7]) was -8%; in assay [1] (setting [8]) it was 88% (active); in assay [1] (at 50.0 µM) it was 94% (active); in assay [2] (setting [7]), -5%; in assay [2] (setting [8]), 79% (active); in assay [2] (at 50.0 µM), 95.3% (active). Moreover, the growth inhibition in assay [3] (setting [7]) is 1%; in assay [3] (setting [8]), 93% (active); in assay [3] (at 50.0 µM), 95.8% (active); in assay [4] (setting [7]), 19%; in assay [4] (setting [8]), 88% (active); in assay [4] (at 50.0 µM), 94.2% (active). In addition, the growth inhibition was -8% in assay [5] (setting [7]); 97% (active) in assay [5] (setting [8]); 96.8% (active) in assay [5] (at 50.0 µM); 27% in assay [6] (setting [7]); 91% (active) in assay [6] (setting [8]); 95.7% (active) in assay [6] (at 50.0 µM).

As to `O=C(Nc1ccccc1-c1nn(CN2CCNCC2)c(=S)n(CN2CCNCC2)c1=O)C(F)(F)F`, the growth inhibition in assay [1] (setting [7]) was 0%; in assay [1] (setting [8]), 17%; in assay [1] (at 50.0 µM), 7.5%; in assay [2] (setting [7]) it was 0%; in assay [2] (setting [8]) it was 10%; in assay [2] (at 50.0 µM) it was 25.9%. Further, the growth inhibition in assay [3] (setting [7]) is -2%; in assay [3] (setting [8]), 13%; in assay [3] (at 50.0 µM), 12.6%; in assay [4] (setting [7]), -4%; in assay [4] (setting [8]), 10%; in assay [4] (at 50.0 µM) it was 68.1%. The growth inhibition in assay [5] (setting [7]) is 1%; in assay [5] (setting [8]), 0%; in assay [5] (at 50.0 µM), 8.65%; in assay [6] (setting [7]) it was -2%; in assay [6] (setting [8]), 14%; in assay [6] (at 50.0 µM), 38.6%.

On to `C/C(=N/NC(=O)Nc1ccc(N=Nc2ccccc2)cc1)c1ccccn1`, for which the growth inhibition in assay [1] (setting [7]) is -15%; in assay [1] (setting [8]), -12%; in assay [1] (at 50.0 µM), 15.2%; in assay [2] (setting [7]), -7%; in assay [2] (setting [8]) it was -5%; in assay [2] (at 50.0 µM) it was -10.9%. For the same compound, the growth inhibition is 0% in assay [3] (setting [7]); 19% in assay [3] (setting [8]); 24.8% in assay [3] (at 50.0 µM); 33% in assay [4] (setting [7]); -16% in assay [4] (setting [8]); -4.4% in assay [4] (at 50.0 µM). The growth inhibition in assay [5] (setting [7]) was 3%; in assay [5] (setting [8]), 43%; in assay [5] (at 50.0 µM), 16.4%; in assay [6] (setting [7]), -9%; in assay [6] (setting [8]) it was 15%; in assay [6] (at 50.0 µM), 28.1%.

`C=CCc1cccc(/C=N\N=C(/N)NO)c1O`: the growth inhibition in assay [1] (setting [7]) was -1%; in assay [1] (setting [8]), 26%; in assay [1] (at 50.0 µM), 43.5%; in assay [2] (setting [7]) it was 2%; in assay [2] (setting [8]) it was 35%; in assay [2] (at 50.0 µM) it was 84.5% (active). Also, the growth inhibition was 3% in assay [3] (setting [7]); 59% in assay [3] (setting [8]); 41.1% in assay [3] (at 50.0 µM); -6% in assay [4] (setting [7]); 26% in assay [4] (setting [8]); 48.6% in assay [4] (at 50.0 µM). Further, the growth inhibition was -4% in assay [5] (setting [7]); 8% in assay [5] (setting [8]); 70% (active) in assay [5] (at 50.0 µM); -2% in assay [6] (setting [7]); 42% in assay [6] (setting [8]); 83.2% (active) in assay [6] (at 50.0 µM).

`S=C(NC(=S)Nc1ccccc1)Nc1ccccc1`: the growth inhibition in assay [1] (setting [7]) is 0%; in assay [1] (setting [8]), 29%; in assay [1] (at 50.0 µM), 93.8% (active); in assay [2] (setting [7]), -5%; in assay [2] (setting [8]) it was 37%; in assay [2] (at 50.0 µM), 82.9% (active). Besides, the growth inhibition in assay [3] (setting [7]) is 7%; in assay [3] (setting [8]), 69%; in assay [3] (at 50.0 µM), 96.3% (active); in assay [4] (setting [7]), -8%; in assay [4] (setting [8]), 8%; in assay [4] (at 50.0 µM), 91.7% (active). Further, the growth inhibition in assay [5] (setting [7]) was -1%; in assay [5] (setting [8]), 21%; in assay [5] (at 50.0 µM), 96.3% (active); in assay [6] (setting [7]), 8%; in assay [6] (setting [8]), 55%; in assay [6] (at 50.0 µM), 95.3% (active).

On to `c1ccc(CCNCc2ccco2)nc1`, for which the growth inhibition is -2% in assay [1] (setting [7]); -5% in assay [1] (setting [8]); 42.5% in assay [1] (at 50.0 µM); -7% in assay [2] (setting [7]); -20% in assay [2] (setting [8]); 0.6% in assay [2] (at 50.0 µM). For the same compound, the growth inhibition in assay [3] (setting [7]) is -7%; in assay [3] (setting [8]), -26%; in assay [3] (at 50.0 µM) it was -21.2%; in assay [4] (setting [7]) it was -18%; in assay [4] (setting [8]), -91%; in assay [4] (at 50.0 µM), 23.6%. For the same compound, the growth inhibition in assay [5] (setting [7]) is 3%; in assay [5] (setting [8]) it was -2%; in assay [5] (at 50.0 µM) it was -24.3%; in assay [6] (setting [7]), -7%; in assay [6] (setting [8]), -3%; in assay [6] (at 50.0 µM) it was 7.7%.

Turning to `Cc1ccc(S(=O)(=O)C(Br)CC(=O)c2ccccc2)cc1` (configuration not stated), the growth inhibition is 64% in assay [1] (setting [7]); 96% (active) in assay [1] (setting [8]); 99% (active) in assay [1] (at 50.0 µM); 67% in assay [2] (setting [7]); 97% (active) in assay [2] (setting [8]); 99.8% (active) in assay [2] (at 50.0 µM). For the same compound, the growth inhibition in assay [3] (setting [7]) was 67%; in assay [3] (setting [8]), 97% (active); in assay [3] (at 50.0 µM), 99.7% (active); in assay [4] (setting [7]), 90% (active); in assay [4] (setting [8]) it was 96% (active); in assay [4] (at 50.0 µM) it was 99.5% (active). Besides, the growth inhibition in assay [5] (setting [7]) is 59%; in assay [5] (setting [8]), 97% (active); in assay [5] (at 50.0 µM), 99.7% (active); in assay [6] (setting [7]), 63%; in assay [6] (setting [8]), 97% (active); in assay [6] (at 50.0 µM), 99.3% (active).
